Measurements taken from PubChem BioAssay (Tox21).
Results filed as inconclusive are left out. Entries that show only a call come without a potency. Calls of active or inactive are those of the source. Unless noted, calls come from the whole dose curve.

Assays:
[1] = Nuclear factor erythroid 2-related factor 2/antioxidant responsive element (Nrf2/ARE) small molecule agonists: qHTS cell viability counter screen in human keratinocytes (AID 1919968; active = well fitted curve in the direction sought with a large enough effect in the repeat runs; an effect the other way counts as inactive or inconclusive; note: nearly all actives have a fitted effect of over 55% in size); details: KeratinoSens HaCaT ARE cells viability, CellTiter-Fluor, 24 h; series mostly up to 92.4 µM
Outline: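 After a 5 h attachment period, ARE-reporter keratinocytes were dosed with compounds in DMSO and then cultured 23 h at 37 C. Cell viability came from CellTiter-Fluor signal read after a further 1 h.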

[2] = Nuclear factor erythroid 2-related factor 2/antioxidant responsive element (Nrf2/ARE) small molecule agonists: luciferase reporter gene qHTS assay in human keratinocytes (AID 1919969); details: KeratinoSens HaCaT ARE-luciferase, luminescence, 24 h; series mostly up to 92.4 µM; note: nearly all actives have a fitted effect of over 35% in size
[3] = target: Gonadotropin-releasing hormone receptor (Homo sapiens) (UniProt P30968); assay: Human gonadotropin-releasing hormone receptor (GnRHR) small molecule agonists, calcium flux assay in GnRHR-HEK293 cells (AID 1920063); details: calcium flux fluorescence, agonist mode; series mostly up to 57.6 µM; note: nearly all actives have a fitted effect of over 35% in size; note: potency is the fitted concentration of half-maximal effect
Chain of Gonadotropin-releasing hormone receptor (Homo sapiens) (P30968 whole entry, looked up): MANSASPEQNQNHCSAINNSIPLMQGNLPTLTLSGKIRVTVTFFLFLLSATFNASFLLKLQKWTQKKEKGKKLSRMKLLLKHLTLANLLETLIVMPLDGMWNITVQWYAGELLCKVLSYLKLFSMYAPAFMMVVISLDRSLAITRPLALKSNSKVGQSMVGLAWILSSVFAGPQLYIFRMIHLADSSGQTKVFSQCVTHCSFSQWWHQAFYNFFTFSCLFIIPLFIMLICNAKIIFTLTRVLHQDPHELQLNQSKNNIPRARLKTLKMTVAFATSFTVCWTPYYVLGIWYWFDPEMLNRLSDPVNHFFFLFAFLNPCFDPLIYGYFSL
Outline: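 We seeded human GnRHR-expressing HEK293 cells for 18 hours, loaded them with calcium dye for an hour at 37 C, added test compounds, and recorded fluorescence intensity kinetically for three minutes.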

[4] = target: KiSS-1 receptor (Homo sapiens) (UniProt Q969F8); assay: Human kisspeptin (KISS1R) small molecule agonists, calcium flux assay in KISS1R-HEK293 cells (AID 1920064; active = well fitted curve in the direction sought with a large enough effect in the repeat runs; an effect the other way counts as inactive or inconclusive); details: KISS1R-HEK293, calcium flux fluorescence, agonist; series mostly up to 76.8 µM
Chain of KiSS-1 receptor (Homo sapiens) (Q969F8 whole entry, looked up): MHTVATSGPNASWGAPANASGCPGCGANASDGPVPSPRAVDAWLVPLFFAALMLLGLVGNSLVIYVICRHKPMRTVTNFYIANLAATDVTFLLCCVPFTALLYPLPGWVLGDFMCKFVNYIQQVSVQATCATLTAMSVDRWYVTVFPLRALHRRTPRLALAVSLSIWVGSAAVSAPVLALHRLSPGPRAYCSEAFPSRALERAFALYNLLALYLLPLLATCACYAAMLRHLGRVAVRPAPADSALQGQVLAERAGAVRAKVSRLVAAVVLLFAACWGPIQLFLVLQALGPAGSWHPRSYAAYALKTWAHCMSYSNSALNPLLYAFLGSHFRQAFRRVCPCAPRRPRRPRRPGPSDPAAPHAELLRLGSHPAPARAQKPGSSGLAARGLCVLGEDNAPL
Outline: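 Kinetic calcium assay, 1 s sampling over 3 min at Ex/Em 480/540, in HEK293 cells engineered with human KISS1R; compounds delivered in DMSO after 1 h dye loading.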

[5] = G protein-coupled receptor (GPCR) small molecule agonists, calcium flux assay: HEK293 wild type cell line counter screen (AID 1920065); details: HEK293 WT calcium flux, fluorescence, agonist mode; series mostly up to 57.6 µM
Outline: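 Calcium-sensitive dye, loaded 1 h at 37 C into cells cultured 18 h, reports compound-evoked calcium release as fluorescence (Ex/Em 480/540), measured over 3 min. Agonist mode; 15-point titrations, triplicate.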

[6] = p53 small molecule agonists, cell-based qHTS assay with human liver microsomes (AID 1963577); details: HCT-116 p53RE-bla with human liver microsomes, ratio, 16 h; series mostly up to 66 µM
Outline: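 Cells carrying a p53-responsive bla reporter were rested 5 h (37 C, 5% CO2) before compound transfer. Human liver microsomes plus NADPH, 0.5 mg/mL final apiece, supplied metabolism during the 16 h 37 C exposure.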

[7] = p53 small molecule agonists, cell-based qHTS assay with rat liver microsomes (AID 1963578); details: HCT-116 p53RE-bla, beta-lactamase ratio, 16 h; series mostly up to 66 µM
Outline: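 Fluorescence from a beta-lactamase reporter under a p53 response element was measured after cells had been incubated 16 h at 37 C with test compound and rat liver microsomes plus NADPH (0.5 mg/mL final each).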

[8] = p53 small molecule agonists, cell-based qHTS assay with human liver microsomes: qHTS cell viability counter screen (AID 1963579); details: p53RE-bla HCT-116 viability, ATP luminescence, 16 h, HLM; series mostly up to 66 µM; note: nearly all actives have a fitted effect of over 45% in size
Outline: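 Seed p53RE-bla cells at 4,000 per well; incubate 5 h at 37 C; add compound, human liver microsomes and NADPH; incubate 16 h at 37 C; add CellTiter-Glo; after 30 min at room temperature, read luminescence.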

[9] = p53 small molecule agonists, cell-based qHTS assay with rat liver microsomes: qHTS cell viability counter screen (AID 1963580); details: p53RE-bla HCT-116 + rat microsomes, ATP viability, 16 h; series mostly up to 66 µM; note: nearly all actives have a fitted effect of over 45% in size
Outline: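 Viability is assessed in parallel with the p53 reporter read: HCT-116 p53RE-bla cells receive compounds plus rat microsomes and NADPH (0.5 mg/mL final apiece), incubate 16 h at 37 C, and then CellTiter-Glo luminescence is recorded.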

[10] = p53 small molecule agonists, cell-based qHTS assay: qHTS cell viability counter screen (AID 1963581); details: p53RE-bla HCT-116 viability, ATP luminescence, 16 h; series mostly up to 66 µM; note: nearly all actives have a fitted effect of over 45% in size
Outline: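 Following 5 h attachment, HCT-116 p53RE-bla cells took up compound for 16 h at 37 C; the reporter was read with B/G FRET substrate (2 h RT), and viability then via CellTiter-Glo ATP luminescence.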

[11] = p53 small molecule agonists, cell-based qHTS assay (AID 1963582; active = well fitted activation curve with a large enough effect in the signal ratio in the repeat runs, not every such curve was filed as active; the % refers to the signal ratio); details: HCT-116 p53RE-bla reporter, beta-lactamase FRET ratio, 16 h; series mostly up to 66 µM
Outline: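 In this cell-based concentration-response screen, a p53 response element drives beta-lactamase; cells received DMSO-borne compounds after 5 h culture and were incubated a further 16 h before FRET substrate development.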

[12] = target: 5-hydroxytryptamine receptor 2A (Homo sapiens) (UniProt P28223); assay: 5-hydroxytryptamine receptor 2A (HTR2A) small molecule antagonists, cell-based qHTS assay (AID 1963586); details: HTR2A-CHO cells, DOI-induced calcium flux, fluorescence; series mostly up to 61.5 µM; note: nearly all actives have a fitted effect of over 45% in size; note: potency is the fitted concentration of half-maximal effect
Chain of 5-hydroxytryptamine receptor 2A (Homo sapiens) (P28223 whole entry, looked up): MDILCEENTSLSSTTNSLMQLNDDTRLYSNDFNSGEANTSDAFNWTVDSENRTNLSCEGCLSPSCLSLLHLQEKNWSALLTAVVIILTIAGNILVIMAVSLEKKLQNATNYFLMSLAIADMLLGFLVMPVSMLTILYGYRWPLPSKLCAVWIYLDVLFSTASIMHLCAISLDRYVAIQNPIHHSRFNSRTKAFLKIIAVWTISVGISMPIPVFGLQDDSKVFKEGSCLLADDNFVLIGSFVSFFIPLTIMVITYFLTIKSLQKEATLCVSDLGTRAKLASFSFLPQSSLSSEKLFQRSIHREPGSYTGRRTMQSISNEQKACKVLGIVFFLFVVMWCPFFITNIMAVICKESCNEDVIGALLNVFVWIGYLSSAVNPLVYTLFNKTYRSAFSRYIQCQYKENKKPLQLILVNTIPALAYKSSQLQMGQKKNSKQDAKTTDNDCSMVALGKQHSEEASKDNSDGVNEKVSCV
Outline: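 Antagonist-mode intracellular calcium assay: DOI (4 nM) added after 5 min compound pre-incubation at room temperature to dye-loaded HTR2A-CHO cells. Fluorescence followed for 3 min, sampled every second.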

[13] = target: 5-hydroxytryptamine receptor 2A (Homo sapiens) (UniProt P28223); assay: 5-hydroxytryptamine receptor 2A (HTR2A) small molecule agonists, cell-based qHTS assay (AID 1963587); details: HTR2A-CHO cells, calcium flux fluorescence, agonist mode; series mostly up to 76.8 µM; note: nearly all actives have a fitted effect of over 30% in size
Outline: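 CHO cells stably expressing human HTR2A, plated 18 h, loaded with calcium dye 1 h at 37 C. Agonist mode: compounds added and intracellular calcium fluorescence recorded kinetically for 2 min at 1 sec intervals.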

[14] = target: Muscarinic acetylcholine receptor M1 (Homo sapiens) (UniProt P11229); assay: Cholinergic receptor muscarinic 1 (CHRM1) small molecule antagonists, cell-based qHTS assay (AID 1963588); details: CHRM1-CHO antagonist mode, calcium flux fluorescence; series mostly up to 61.5 µM; note: nearly all actives have a fitted effect of over 40% in size; note: potency is the fitted concentration of half-maximal effect
Chain of Muscarinic acetylcholine receptor M1 (Homo sapiens) (P11229 whole entry, looked up): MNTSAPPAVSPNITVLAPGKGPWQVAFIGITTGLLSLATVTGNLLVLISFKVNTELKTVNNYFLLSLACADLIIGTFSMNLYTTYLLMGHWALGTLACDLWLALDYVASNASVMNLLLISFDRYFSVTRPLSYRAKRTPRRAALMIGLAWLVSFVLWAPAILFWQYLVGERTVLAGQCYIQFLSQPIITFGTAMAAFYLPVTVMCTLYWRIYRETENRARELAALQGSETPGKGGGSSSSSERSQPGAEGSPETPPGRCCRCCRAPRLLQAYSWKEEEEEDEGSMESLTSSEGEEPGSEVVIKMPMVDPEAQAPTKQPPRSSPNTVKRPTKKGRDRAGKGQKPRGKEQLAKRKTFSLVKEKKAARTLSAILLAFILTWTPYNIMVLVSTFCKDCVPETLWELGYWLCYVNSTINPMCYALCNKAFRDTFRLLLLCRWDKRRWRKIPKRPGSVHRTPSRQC
Outline: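 CHRM1-CHO calcium-flux assay, antagonist mode. Cells were seeded 18 h, dye-loaded 1 h at 37 C and given compound for 5 min at RT, then acetylcholine was added at 50nM. FDSS fluorescence was read 3 min; 15 concentrations, three runs.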

[15] = cAMP Responsive Elements (CRE) small molecule agonists, cell-based qHTS assay (AID 1963590); details: CRE-bla HEK293T, beta-lactamase FRET ratio, 3 h; series mostly up to 92.4 µM
Outline: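 A CRE-responsive beta-lactamase reporter in HEK 293T cells was used. Treatment ran 3 h at 37 C; detection used LiveBLAzer B/G FRET substrate for 2 h at room temperature.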

[16] = cAMP Responsive Elements (CRE) small molecule antagonists, cell-based qHTS assay (AID 1963591; active = well fitted inhibition curve with a large enough effect in the signal ratio in the repeat runs, not every such curve was filed as active; the % refers to the signal ratio); details: CRE-bla HEK293T, beta-lactamase FRET ratio; series mostly up to 92.4 µM
Outline: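 HEK293T cells carrying a CRE-driven beta-lactamase reporter receive compound and NKH477 (0.25 uM final) for 3 h. Fluorescence from LiveBLAzer B/G FRET substrate is read after 2 h at room temperature.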

[17] = target: Beta-2 adrenergic receptor (Homo sapiens) (UniProt P07550); assay: Adrenergic beta2 receptor (ADRB2) small molecule antagonists, cell-based qHTS assay (AID 1963592); details: CHO-ADRB2 cells, isoproterenol-stimulated cAMP HTRF ratio, 0.5 h; series mostly up to 92.4 µM; note: nearly all actives have a fitted effect of over 50% in size
Chain of Beta-2 adrenergic receptor (Homo sapiens) (P07550 whole entry, looked up): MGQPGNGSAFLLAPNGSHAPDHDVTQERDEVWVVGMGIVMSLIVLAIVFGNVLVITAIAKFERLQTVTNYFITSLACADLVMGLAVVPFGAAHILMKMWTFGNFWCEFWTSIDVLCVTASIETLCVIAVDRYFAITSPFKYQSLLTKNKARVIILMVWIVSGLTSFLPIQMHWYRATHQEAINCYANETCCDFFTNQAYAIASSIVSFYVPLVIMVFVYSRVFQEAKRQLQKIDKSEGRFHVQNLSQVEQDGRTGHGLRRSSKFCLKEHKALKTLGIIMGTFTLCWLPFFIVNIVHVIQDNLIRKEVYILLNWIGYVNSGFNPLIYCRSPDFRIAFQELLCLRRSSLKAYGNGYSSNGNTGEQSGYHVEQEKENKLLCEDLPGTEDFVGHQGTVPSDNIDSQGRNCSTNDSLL
Outline: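 Cells (CHO, stable ADRB2 overexpression) incubated 18-20hr at 37C; compounds added from DMSO; agonist mix (1nM isoproterenol, 100uM IBMX, 25uM Ro-20-1724) added; 0.5hr RT; d2-cAMP and anti-cAMP-cryptate added; 1hr RT; 665/615 nm read.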

[18] = target: D(2) dopamine receptor (Homo sapiens) (UniProt P14416); assay: Dopamine D2 receptor (DRD2) small molecule agonists, cell-based qHTS assay (AID 1963594); details: HEK293-DRD2 cAMP HTRF, agonist mode, 30 min; series mostly up to 92.4 µM; note: nearly all actives have a fitted effect of over 35% in size
Chain of D(2) dopamine receptor (Homo sapiens) (P14416 whole entry, looked up): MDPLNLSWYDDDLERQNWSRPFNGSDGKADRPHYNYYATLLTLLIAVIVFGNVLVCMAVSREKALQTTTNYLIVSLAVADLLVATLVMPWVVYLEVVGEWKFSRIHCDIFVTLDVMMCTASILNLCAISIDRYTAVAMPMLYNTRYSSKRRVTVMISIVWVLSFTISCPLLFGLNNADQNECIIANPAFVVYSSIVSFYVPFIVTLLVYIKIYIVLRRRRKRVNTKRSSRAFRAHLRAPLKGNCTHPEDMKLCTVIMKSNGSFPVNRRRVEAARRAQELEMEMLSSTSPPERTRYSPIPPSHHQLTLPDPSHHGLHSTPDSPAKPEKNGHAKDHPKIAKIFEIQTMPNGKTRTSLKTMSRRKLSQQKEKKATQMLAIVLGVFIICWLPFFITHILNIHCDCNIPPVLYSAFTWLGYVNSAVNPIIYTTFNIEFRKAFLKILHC
Outline: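 HEK293 cells stably expressing human DRD2, pre-treated with PDE inhibitor Ro20-1724 (0.1 mM final) and compound 10 min at room temperature, then stimulated with NKH477 (200nM […]) for 30 min. cAMP read by HTRF (665/620 nm).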

[19] = target: D(2) dopamine receptor (Homo sapiens) (UniProt P14416); assay: Dopamine D2 receptor (DRD2) small molecule antagonists, cell-based qHTS assay (AID 1963595; active = well fitted inhibition curve with a large enough effect in the signal ratio in the repeat runs, with a control signal flat; the % refers to the signal ratio; note: potency is the fitted concentration of half-maximal effect); details: HEK293-DRD2 cAMP HTRF antagonist mode; series mostly up to 92.4 µM
Outline: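 Stable D2 receptor HEK293 line, 24 h after seeding. Compound preincubated 10 min, then quinpirole (12 nM) with forskolin analogue NKH477 (200 nM), 30 min, room temperature. Detection by time-resolved FRET of cAMP.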

[20] = target: Muscarinic acetylcholine receptor M1 (Homo sapiens) (UniProt P11229); assay: Cholinergic receptor muscarinic 1 (CHRM1) small molecule agonists, cell-based qHTS assay (AID 1963589); details: CHRM1-CHO cells, agonist mode, calcium flux fluorescence; series mostly up to 76.8 µM; note: nearly all actives have a fitted effect of over 35% in size
Outline: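 Measures agonist-induced intracellular calcium rise. Stable human CHRM1 CHO line, 1 h dye load at 37 C, compounds from DMSO, kinetic fluorescence read.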

Compound	Potency [1]	Potency [2]	Potency [3]	outcome [4]	outcome [5]	Potency [6]	Potency [7]	Potency [8]	Potency [9]	Potency [10]	Potency [11]	Potency [12]	Potency [13]	Potency [14]	Potency [15]	Potency [16]	Potency [17]	Potency [18]	Potency [19]	Potency [20]
C=CC(C)C#N (centres undefined)	inactive	inactive	inactive	inactive	inactive	inactive	inactive	inactive	inactive	inactive	inactive	inactive	inactive	inactive	inactive	inactive	inactive	inactive	inactive	
Nc1ccc(C(=O)N2CC3CC(CN(Cc4ccccc4)C3)C2)cc1	inactive	inactive	inactive	inactive	inactive	inactive	inactive	inactive	inactive	inactive	inactive	inactive	inactive	1830 nM (active)			inactive	inactive	inactive	inactive
Cc1cc(=O)oc2cc(O)cc(O)c12	inactive	inactive	inactive	inactive	inactive	inactive	inactive	inactive	inactive	inactive	inactive	inactive	inactive	inactive			inactive	inactive	inactive	inactive
CC[C@H](NC(C)C)[C@H](O)c1ccc(O)c2[nH]c(=O)ccc12	inactive	inactive	12 nM (active)	inactive	inactive	inactive	inactive	inactive	inactive	inactive	inactive	inactive	inactive	inactive				inactive	94.4 nM (active)	
O=C1CCCc2c(O)cccc21	inactive	inactive	inactive	inactive	inactive	inactive	inactive	inactive	inactive	inactive	inactive	inactive	inactive	163 nM (active)	inactive	inactive	inactive	inactive		
CC(C)Cc1ccc(C(C)C(=O)OCc2ccccn2)cc1 (centres undefined)	inactive	inactive	inactive	inactive	inactive	inactive	inactive	inactive	inactive	inactive	inactive	2050 nM (active)	inactive		inactive		inactive		inactive	inactive
O=C(O)c1cccc(C(=O)O)n1	inactive	inactive	inactive	inactive	inactive	inactive	inactive	inactive	inactive	inactive	inactive	inactive	inactive		inactive	inactive	inactive		inactive	inactive
